# How the values were obtained:
# Test in all cases: DAPPL (digital affinity profiling via proximity ligation, sequencing); 10 mM Tris-HCl pH 7.5, 50 mM NaCl, 1 mM DTT, 4% glycerol, room temperature, 30 min; GST-TFs on glutathione beads, 16-mer random dsDNA library, 0.1% formaldehyde crosslink after washing; high values mean tight binding
# FEV = molecular target: T1, FEV (Homo sapiens, UniProt Q99581 1-238); conditions: protein: recombinant; tags: N-terminal GST; dsDNA, one strand shown
# T1 sequence: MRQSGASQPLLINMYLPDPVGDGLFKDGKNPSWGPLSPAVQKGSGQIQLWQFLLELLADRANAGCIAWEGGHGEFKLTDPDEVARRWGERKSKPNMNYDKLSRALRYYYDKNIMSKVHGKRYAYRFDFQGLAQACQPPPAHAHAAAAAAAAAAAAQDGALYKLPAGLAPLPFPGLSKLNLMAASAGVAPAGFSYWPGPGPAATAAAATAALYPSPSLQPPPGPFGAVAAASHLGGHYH
# Summary of the method: (§1)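 Yeast served to express human transcription factors as GST fusions, which were then captured on glutathione beads and labelled with DNA barcodes. Pooled with a tag-only sample, they were incubated with 200 nmole of a 16-mer random double-stranded DNA library for 30 min at room temperature in Tris/NaCl/DTT/glycerol buffer, washed, crosslinked with 0.1% formaldehyde, ligated by proximity, amplified by PCR and sequenced. Dividing each hexamer's read frequency for a factor by its frequency for the tag-only sample gives the binding signal.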
# ETV5 = ETV5 (Homo sapiens, UniProt P41161 1-510); conditions: protein: recombinant; tags: N-terminal GST; dsDNA, one strand shown
# Summary of the method: as §1
# HSF1 = HSF1 (Homo sapiens, UniProt Q00613 1-529); conditions: protein: recombinant; tags: N-terminal GST; chain copies: 3; dsDNA, one strand shown
# Summary of the method: as §1
# SPIC = molecular target: T2, SPIC (Homo sapiens, UniProt Q8N5J4 1-248); conditions: protein: recombinant; tags: N-terminal GST; dsDNA, one strand shown
# T2 sequence: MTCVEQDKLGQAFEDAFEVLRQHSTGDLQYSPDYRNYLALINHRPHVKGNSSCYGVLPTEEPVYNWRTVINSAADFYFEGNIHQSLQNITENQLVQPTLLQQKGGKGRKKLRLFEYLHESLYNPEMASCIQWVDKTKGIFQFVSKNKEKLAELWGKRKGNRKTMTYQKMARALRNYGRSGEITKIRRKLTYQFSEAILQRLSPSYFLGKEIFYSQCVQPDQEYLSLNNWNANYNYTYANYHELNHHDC
# Summary of the method: as §1
# ELF4 = ELF4 (Homo sapiens, UniProt Q99607 1-663); conditions: protein: recombinant; tags: N-terminal GST; dsDNA, one strand shown
# Summary of the method: as §1
# ELK4 = molecular target: T3, ELK4 (Homo sapiens, UniProt P28324-2 1-405); conditions: protein: recombinant; tags: N-terminal GST; dsDNA, one strand shown
# T3 sequence: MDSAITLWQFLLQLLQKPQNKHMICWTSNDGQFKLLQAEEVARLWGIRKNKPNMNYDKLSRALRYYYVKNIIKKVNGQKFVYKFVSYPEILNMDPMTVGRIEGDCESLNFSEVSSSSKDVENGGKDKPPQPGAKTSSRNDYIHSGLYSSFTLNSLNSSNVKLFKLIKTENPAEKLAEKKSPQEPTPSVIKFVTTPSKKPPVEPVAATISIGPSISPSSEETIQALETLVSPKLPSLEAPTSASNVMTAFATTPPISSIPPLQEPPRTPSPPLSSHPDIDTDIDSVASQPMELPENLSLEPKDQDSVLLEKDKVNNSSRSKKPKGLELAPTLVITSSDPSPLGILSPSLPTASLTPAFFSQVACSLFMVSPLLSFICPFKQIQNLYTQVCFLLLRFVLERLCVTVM
# Summary of the method: as §1
# ETV2 = molecular target: T4, ETV2 (Homo sapiens, UniProt O00321 1-342); conditions: protein: recombinant; tags: N-terminal GST; dsDNA, one strand shown
# T4 sequence: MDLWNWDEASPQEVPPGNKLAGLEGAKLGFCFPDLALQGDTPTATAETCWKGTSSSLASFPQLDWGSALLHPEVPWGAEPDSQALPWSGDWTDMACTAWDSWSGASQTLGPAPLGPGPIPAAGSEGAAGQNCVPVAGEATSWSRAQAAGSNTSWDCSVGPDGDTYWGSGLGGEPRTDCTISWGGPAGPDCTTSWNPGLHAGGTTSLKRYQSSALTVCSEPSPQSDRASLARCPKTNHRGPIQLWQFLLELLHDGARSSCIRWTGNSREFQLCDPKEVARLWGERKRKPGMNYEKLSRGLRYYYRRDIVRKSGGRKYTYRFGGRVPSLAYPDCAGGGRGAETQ
# Summary of the method: as §1
# ELF3 = molecular target: T5, ELF3 (Homo sapiens, UniProt P78545 1-371); conditions: protein: recombinant; tags: N-terminal GST; dsDNA, one strand shown
# T5 sequence: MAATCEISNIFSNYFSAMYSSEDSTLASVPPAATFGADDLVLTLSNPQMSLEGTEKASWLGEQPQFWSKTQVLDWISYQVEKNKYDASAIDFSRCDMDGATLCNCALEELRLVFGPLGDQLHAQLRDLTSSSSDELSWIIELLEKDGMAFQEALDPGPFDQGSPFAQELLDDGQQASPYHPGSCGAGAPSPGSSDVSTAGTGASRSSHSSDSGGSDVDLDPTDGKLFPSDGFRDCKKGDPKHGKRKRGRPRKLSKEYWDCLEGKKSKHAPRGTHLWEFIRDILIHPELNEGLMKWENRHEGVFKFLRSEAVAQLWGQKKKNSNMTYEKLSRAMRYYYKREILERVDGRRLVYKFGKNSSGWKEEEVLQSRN
# Summary of the method: as §1
# CRX = CRX (Homo sapiens, UniProt O43186 1-299); conditions: protein: recombinant; tags: N-terminal GST; dsDNA, one strand shown
# Summary of the method: as §1
# ETV1 = ETV1 (Homo sapiens, UniProt P50549 1-477); conditions: protein: recombinant; tags: N-terminal GST; dsDNA, one strand shown
# Summary of the method: as §1
# ERF = molecular target: T6, ERF (Homo sapiens, UniProt P50548 1-548); conditions: protein: recombinant; tags: N-terminal GST; dsDNA, one strand shown
# T6 sequence: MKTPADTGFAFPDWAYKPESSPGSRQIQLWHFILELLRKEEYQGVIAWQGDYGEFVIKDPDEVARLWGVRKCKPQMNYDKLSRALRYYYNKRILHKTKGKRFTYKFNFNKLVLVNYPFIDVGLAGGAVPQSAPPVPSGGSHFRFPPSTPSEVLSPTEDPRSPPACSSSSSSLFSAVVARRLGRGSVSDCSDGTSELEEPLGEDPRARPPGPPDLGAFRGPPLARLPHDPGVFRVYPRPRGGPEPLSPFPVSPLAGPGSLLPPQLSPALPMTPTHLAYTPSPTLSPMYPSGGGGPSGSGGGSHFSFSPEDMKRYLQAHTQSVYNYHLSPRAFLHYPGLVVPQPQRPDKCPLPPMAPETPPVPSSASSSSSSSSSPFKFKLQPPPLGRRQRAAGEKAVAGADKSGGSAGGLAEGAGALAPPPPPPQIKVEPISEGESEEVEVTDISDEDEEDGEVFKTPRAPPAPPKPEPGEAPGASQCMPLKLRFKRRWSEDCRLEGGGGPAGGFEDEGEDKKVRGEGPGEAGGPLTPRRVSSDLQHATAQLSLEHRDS
# Summary of the method: as §1
# ETV3L = molecular target: T7, ETV3L (Homo sapiens, UniProt Q6ZN32 1-361); conditions: protein: recombinant; tags: N-terminal GST; dsDNA, one strand shown
# T7 sequence: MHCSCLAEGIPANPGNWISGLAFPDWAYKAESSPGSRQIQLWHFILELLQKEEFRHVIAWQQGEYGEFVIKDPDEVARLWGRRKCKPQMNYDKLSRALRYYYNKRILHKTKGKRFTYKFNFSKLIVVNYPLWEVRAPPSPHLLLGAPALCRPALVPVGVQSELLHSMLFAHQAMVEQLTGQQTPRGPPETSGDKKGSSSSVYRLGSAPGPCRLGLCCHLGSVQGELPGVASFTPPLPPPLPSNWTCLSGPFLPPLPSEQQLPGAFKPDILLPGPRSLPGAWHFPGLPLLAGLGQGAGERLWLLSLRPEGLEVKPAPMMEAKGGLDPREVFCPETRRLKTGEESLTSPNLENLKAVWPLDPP
# Summary of the method: as §1
# ETS2 = molecular target: T8, ETS2 (Homo sapiens, UniProt P15036 1-469); conditions: protein: recombinant; tags: N-terminal GST; dsDNA, one strand shown
# T8 sequence: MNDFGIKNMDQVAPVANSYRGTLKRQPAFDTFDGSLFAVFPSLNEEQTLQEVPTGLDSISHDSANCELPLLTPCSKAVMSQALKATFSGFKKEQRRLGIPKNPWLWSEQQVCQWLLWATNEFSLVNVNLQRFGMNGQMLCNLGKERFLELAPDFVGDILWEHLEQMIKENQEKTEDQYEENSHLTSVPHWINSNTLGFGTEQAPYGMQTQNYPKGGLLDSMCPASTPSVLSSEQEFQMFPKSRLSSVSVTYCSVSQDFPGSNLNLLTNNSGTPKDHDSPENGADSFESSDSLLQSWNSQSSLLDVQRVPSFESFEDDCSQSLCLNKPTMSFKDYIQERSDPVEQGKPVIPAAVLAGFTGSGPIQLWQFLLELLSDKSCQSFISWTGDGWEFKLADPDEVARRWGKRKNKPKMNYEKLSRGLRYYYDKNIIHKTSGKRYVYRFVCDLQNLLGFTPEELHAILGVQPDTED
# Summary of the method: as §1
# SPDEF = molecular target: T9, SPDEF (Homo sapiens, UniProt O95238 1-335); conditions: protein: recombinant; tags: N-terminal GST; dsDNA, one strand shown
# T9 sequence: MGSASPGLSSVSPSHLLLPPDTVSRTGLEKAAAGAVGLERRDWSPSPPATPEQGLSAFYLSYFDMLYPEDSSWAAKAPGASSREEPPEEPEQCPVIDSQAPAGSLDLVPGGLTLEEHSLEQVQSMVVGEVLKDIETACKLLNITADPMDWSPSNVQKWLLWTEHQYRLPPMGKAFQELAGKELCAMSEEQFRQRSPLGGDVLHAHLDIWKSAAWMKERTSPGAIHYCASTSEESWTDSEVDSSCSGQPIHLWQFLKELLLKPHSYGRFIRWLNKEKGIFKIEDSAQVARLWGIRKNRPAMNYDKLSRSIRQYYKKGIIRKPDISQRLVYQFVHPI
# Summary of the method: as §1
# ETV7 = molecular target: T10, ETV7 (Homo sapiens, UniProt Q9Y603 1-341); conditions: protein: recombinant; tags: N-terminal GST; dsDNA, one strand shown
# T10 sequence: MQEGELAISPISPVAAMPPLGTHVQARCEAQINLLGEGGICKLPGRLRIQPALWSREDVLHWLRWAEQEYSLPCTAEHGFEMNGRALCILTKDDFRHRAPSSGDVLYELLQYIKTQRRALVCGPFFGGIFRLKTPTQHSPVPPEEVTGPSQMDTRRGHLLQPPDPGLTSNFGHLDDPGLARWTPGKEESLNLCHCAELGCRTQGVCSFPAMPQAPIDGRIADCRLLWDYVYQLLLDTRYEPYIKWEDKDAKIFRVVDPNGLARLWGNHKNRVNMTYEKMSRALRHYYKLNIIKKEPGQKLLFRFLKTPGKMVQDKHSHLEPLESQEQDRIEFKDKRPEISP
# Summary of the method: as §1
# ELF5 = molecular target: T11, ELF5 (Homo sapiens, UniProt Q9UKW6-2 1-255); conditions: protein: recombinant; tags: N-terminal GST; dsDNA, one strand shown
# T11 sequence: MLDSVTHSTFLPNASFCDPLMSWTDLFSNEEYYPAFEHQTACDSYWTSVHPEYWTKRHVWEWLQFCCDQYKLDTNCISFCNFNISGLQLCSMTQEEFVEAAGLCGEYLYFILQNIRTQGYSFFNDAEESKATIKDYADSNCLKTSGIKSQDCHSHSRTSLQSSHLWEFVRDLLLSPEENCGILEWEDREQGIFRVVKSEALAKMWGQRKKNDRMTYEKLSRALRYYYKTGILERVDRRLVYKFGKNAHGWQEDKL
# Summary of the method: as §1
# ETV3 = molecular target: T12, ETV3 (Homo sapiens, UniProt P41162-2 1-143); conditions: protein: recombinant; tags: N-terminal GST; dsDNA, one strand shown
# T12 sequence: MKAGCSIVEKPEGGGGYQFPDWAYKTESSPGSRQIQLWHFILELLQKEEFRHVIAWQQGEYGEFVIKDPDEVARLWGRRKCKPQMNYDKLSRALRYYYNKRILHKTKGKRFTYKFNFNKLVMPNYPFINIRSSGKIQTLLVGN
# Summary of the method: as §1
# ETV6 = ETV6 (Homo sapiens, UniProt P41212 1-452); conditions: protein: recombinant; tags: N-terminal GST; dsDNA, one strand shown
# Summary of the method: as §1
# Chain of ETV1 (P50549 whole entry): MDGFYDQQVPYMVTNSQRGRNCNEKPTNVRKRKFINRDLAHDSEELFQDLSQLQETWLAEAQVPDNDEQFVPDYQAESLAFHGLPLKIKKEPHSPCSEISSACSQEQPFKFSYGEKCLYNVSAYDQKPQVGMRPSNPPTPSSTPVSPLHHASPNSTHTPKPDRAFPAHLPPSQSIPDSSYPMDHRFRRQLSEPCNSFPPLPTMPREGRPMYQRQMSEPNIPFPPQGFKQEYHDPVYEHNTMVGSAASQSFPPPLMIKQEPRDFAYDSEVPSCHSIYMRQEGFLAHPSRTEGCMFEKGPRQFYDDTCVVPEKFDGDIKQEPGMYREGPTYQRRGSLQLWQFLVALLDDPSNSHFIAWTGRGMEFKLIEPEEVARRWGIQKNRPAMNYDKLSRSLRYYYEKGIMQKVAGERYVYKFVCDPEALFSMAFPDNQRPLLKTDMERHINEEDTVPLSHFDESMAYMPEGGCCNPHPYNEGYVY
# Chain of ELF4 (Q99607 whole entry): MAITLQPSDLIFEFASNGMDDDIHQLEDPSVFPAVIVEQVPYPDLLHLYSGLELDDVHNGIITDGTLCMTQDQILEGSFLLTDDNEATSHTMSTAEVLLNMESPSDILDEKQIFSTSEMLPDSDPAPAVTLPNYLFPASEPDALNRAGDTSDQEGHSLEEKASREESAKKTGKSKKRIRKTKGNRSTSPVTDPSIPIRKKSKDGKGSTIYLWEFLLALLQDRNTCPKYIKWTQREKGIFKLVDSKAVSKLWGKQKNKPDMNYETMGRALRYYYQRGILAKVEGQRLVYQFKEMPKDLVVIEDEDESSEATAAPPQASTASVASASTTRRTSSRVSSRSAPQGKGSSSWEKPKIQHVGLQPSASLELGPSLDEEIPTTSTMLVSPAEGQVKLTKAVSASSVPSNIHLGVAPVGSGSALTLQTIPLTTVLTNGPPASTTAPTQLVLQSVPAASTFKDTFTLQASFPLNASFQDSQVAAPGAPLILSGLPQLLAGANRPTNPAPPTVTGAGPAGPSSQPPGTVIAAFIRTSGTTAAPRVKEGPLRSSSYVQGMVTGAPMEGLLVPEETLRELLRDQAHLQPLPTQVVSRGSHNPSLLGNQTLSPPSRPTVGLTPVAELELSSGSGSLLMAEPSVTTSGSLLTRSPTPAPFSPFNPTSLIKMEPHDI
# Chain of ETV5 (P41161 whole entry): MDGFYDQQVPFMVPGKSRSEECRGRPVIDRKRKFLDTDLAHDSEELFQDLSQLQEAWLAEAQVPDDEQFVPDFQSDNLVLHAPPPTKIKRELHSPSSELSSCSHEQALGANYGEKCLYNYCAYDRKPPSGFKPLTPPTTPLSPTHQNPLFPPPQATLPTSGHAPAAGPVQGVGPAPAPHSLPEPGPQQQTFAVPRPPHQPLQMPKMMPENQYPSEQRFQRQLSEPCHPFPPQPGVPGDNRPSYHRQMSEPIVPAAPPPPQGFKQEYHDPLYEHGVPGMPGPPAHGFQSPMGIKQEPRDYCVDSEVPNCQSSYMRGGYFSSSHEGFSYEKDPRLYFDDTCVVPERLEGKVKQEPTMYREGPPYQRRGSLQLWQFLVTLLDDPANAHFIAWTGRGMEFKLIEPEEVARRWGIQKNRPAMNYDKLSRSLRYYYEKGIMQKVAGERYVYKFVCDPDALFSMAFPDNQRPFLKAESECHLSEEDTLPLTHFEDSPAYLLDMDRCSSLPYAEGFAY
# Chain of HSF1 (Q00613 whole entry): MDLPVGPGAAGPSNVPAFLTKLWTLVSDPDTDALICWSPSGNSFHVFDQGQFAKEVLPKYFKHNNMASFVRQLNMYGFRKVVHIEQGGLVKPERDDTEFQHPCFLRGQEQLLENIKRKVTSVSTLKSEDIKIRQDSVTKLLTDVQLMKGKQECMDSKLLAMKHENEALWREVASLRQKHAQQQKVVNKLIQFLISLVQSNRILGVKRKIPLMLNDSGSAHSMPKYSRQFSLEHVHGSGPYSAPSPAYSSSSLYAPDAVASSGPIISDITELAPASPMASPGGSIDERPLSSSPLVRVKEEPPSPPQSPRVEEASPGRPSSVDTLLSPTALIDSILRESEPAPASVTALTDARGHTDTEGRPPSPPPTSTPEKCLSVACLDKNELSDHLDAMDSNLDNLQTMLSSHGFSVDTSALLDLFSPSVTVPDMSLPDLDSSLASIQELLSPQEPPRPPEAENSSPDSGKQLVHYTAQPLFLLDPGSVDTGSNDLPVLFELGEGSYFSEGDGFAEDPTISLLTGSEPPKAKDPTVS
# Chain of CRX (O43186 whole entry): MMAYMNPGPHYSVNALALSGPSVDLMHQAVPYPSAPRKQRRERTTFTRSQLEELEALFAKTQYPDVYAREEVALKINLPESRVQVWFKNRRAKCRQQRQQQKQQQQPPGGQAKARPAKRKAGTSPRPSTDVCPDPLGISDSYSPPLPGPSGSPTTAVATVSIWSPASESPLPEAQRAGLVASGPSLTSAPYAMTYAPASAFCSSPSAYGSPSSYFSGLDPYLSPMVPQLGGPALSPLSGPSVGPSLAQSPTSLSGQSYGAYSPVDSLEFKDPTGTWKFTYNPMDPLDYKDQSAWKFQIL
# Chain of ETV6 (P41212 whole entry): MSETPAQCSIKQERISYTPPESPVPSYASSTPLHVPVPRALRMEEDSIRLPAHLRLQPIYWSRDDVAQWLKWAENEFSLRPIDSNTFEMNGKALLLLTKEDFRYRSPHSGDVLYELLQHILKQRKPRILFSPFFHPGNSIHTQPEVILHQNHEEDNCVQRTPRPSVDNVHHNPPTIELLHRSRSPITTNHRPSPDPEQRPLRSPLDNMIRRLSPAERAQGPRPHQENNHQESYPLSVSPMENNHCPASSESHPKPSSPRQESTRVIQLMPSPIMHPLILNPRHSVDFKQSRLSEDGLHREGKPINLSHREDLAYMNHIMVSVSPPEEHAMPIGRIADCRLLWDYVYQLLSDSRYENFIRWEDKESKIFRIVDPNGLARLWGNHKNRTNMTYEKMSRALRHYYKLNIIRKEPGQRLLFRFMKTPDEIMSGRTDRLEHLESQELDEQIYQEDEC
sequence,measurement,setting,value
CACAAG,binding signal,FEV,"1.08 fold enrichment (6-mer frequency, TF over GST control)"
same,binding signal,ETV5,"1.13 fold enrichment (6-mer frequency, TF over GST control)"
same,binding signal,HSF1,"1.06 fold enrichment (6-mer frequency, TF over GST control)"
same,binding signal,SPIC,"1.09 fold enrichment (6-mer frequency, TF over GST control)"
same,binding signal,ELF4,"1.2 fold enrichment (6-mer frequency, TF over GST control)"
same,binding signal,ELK4,"1.07 fold enrichment (6-mer frequency, TF over GST control)"
same,binding signal,ETV2,"1.11 fold enrichment (6-mer frequency, TF over GST control)"
same,binding signal,ELF3,"1.17 fold enrichment (6-mer frequency, TF over GST control)"
same,binding signal,CRX,"1.01 fold enrichment (6-mer frequency, TF over GST control)"
same,binding signal,ETV1,"1.18 fold enrichment (6-mer frequency, TF over GST control)"
same,binding signal,ERF,"1.13 fold enrichment (6-mer frequency, TF over GST control)"
same,binding signal,ETV3L,"1.16 fold enrichment (6-mer frequency, TF over GST control)"
same,binding signal,ETS2,"1.22 fold enrichment (6-mer frequency, TF over GST control)"
same,binding signal,SPDEF,"1.07 fold enrichment (6-mer frequency, TF over GST control)"
same,binding signal,ETV7,"1.05 fold enrichment (6-mer frequency, TF over GST control)"
same,binding signal,ELF5,"1.11 fold enrichment (6-mer frequency, TF over GST control)"
same,binding signal,ETV3,"1.16 fold enrichment (6-mer frequency, TF over GST control)"
same,binding signal,ETV6,"1.14 fold enrichment (6-mer frequency, TF over GST control)"
